Source: PubChem BioAssay (several laboratories)
Hits are enriched below; roughly 4% of the tested compounds scored in any of these assays.
Jurkat NFkB inh: lowers PMA/ionomycin-induced NF-kB signal in Jurkat cells. PMA/ionomycin-induced NF-kB luciferase reporter, luminescence. inhibition, % at 4 µM. 330,000 compounds, 0.53% hits; in the data active = inhibition above about 50%
Gli-Sufu block: Gli-Sufu pathway antagonism; AID 588413; 340,000 compounds, 0.74% hits; inhibition, % at 5 µM; Sufu-KO-LIGHT fibroblasts, Gli luciferase reporter luminescence;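 active = inhibition above about 55%, limit read from the data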;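 also: 0% = DMSO-treated cells and 100% = wells with medium but no cells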
Mdm2-MdmX inh: inhibitors of human Mdm2/MdmX interaction. SaOS-2 split-luciferase Mdm2/MdmX complementation, luminescence. 330,000 compounds, 3% hits. AID 485346. inhibition, % at 8 µM. O15151+Q00987;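 active = inhibition of at least 50% at 8 µM in the primary screen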
Target sequence (O15151 whole entry, looked up): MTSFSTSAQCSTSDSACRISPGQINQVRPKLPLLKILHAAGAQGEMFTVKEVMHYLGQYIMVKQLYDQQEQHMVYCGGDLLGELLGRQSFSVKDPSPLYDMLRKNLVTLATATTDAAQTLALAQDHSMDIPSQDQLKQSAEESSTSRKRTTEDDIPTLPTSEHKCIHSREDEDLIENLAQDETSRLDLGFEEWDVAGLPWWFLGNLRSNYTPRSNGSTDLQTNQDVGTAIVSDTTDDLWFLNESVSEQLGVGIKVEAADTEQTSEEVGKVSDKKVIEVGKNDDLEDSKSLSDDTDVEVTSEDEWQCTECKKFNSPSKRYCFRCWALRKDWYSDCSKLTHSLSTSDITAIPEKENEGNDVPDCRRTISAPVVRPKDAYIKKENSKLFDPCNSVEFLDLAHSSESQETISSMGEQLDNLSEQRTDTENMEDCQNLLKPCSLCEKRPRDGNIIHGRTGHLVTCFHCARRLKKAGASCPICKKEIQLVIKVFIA
Target sequence (Q00987 whole entry, looked up): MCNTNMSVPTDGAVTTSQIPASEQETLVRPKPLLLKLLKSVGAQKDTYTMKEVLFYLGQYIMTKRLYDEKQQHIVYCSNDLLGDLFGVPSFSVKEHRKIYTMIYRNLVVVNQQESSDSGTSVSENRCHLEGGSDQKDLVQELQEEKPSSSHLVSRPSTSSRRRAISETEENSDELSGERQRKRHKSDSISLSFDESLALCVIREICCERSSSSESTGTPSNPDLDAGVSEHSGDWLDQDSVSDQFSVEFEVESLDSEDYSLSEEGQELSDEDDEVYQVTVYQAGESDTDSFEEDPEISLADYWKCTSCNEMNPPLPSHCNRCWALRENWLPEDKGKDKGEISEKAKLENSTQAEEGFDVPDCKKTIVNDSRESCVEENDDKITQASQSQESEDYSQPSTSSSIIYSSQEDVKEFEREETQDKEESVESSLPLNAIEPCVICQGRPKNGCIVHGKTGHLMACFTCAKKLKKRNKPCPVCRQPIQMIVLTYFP
Beta cell apopt: beta cell apoptosis inhibition | 300,000 compounds, 0.8% hits | INS-1E cytokine-induced death, ATP luminescence, 48 h; percent of positive-control rescue, neutral wells zero | protection from apoptosis, % (no concentration beside the values);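 active = Every replicate reaches about 75%, or at least half do and their mean reaches it too, limit read from the data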;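 also: 0% = cytokine-treated negative control wells and 100% = positive control rescue; higher means more ATP so stronger rescue from cytokine killing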
697 NFkB inh: inhibitors of the PMA/ionomycin-induced NF-kB reporter in 697 B cells; 697 B-cell NF-kB luciferase reporter, 16 h; inhibition, % at 4 µM; 330,000 compounds, 0.33% hits; in the data active = inhibition above about 35%
* = called active by the depositor; . = no result given.

SMILES | Jurkat NFkB inh | Gli-Sufu block | Mdm2-MdmX inh | Beta cell apopt | 697 NFkB inh
CCOC(=O)c1ccc(NC(=O)NCc2cccnc2)cc1 | -6 | 11 | -20 | 101* | -15
C#CCOCCOCCOCCNc1nc(N2CCN(C(=O)CCCCCCCCCCNC(=O)[C@H]([C@@H](C)CC)n3cc(CCCCN=C(N)N)nn3)CC2)nc(N2CCN(C(=O)CCCCCCCCCCNC(=O)[C@H]([C@@H](C)CC)n3cc(CCCCN=C(N)N)nn3)CC2)n1 | -6 | . | -24 | 99* | 13
O=C(Nc1ccccc1O)C(c1ccccc1)c1ccccc1 | 34 | 23 | 7 | 94* | -10
CCN(CC)c1ccc(C(=O)N/N=C/c2ccccc2OC(F)F)cc1 | -5 | -14 | 41 | 80* | -13
Cc1ccc(S(=O)(=O)NC(CC(C)C)C(=O)Nc2ccncc2)cc1 (configuration not stated) | 3 | -3 | 13 | 2 | 4
O=C1N[C@@H](Cc2cn(S(=O)(=O)c3ccc(F)cc3)c3ccccc23)C(=O)N[C@H]1Cc1ccccc1 | 8 | . | -1 | 4 | 24
COc1ccc(NC(=O)c2[nH]c(C)c(C(C)=O)c2C)cc1Cl | -14 | -17 | -34 | -9 | 3
O=C(CCNS(=O)(=O)c1ccc(OC(F)(F)F)cc1)NC1CC1 | -10 | 0 | 7 | -2 | -3
Cc1ccc(-n2c(-c3ccc(Br)cc3)c[n+]3c2CCc2ccc4cccnc4c2-3)cc1 | . | 87* | . | 133* | .
COc1ccc(-c2cn3cc(Cl)ccc3n2)cc1OC | -74 | -48 | -7 | 2 | -116
COc1ccc(Cl)cc1NC(=O)NN1CCN(C)CC1 | -1 | 6 | -10 | -3 | 16
COC(=O)N1C(=O)[C@](c2ccccc2)(C2CCCCC2)N1C(=O)OC | 10 | 7 | 46 | 1 | -2
Cc1ccc(NC(=O)c2cc(S(=O)(=O)NCCC3=CCCCC3)ccc2F)cc1 | 13 | 7 | 8 | 105* | -13
C#CCN(C(=O)c1cc(COc2cccc(C(F)(F)F)c2)on1)C1CCCCC1 | 2 | 4 | 1 | 104* | -2
COc1ccc(N2CCN(C(=O)NC(=O)c3ccc(Cl)cc3)CC2)cc1 | -11 | -4 | 29 | 1 | 16
OC(COC(c1ccc(F)cc1)c1ccc(F)cc1)CN1CCc2ccccc2C1 (configuration not stated) | -6 | 20 | 27 | 102* | 15
CSc1nnc2c3cc(F)ccc3n(Cc3ccccc3)c2n1 | 15 | 27 | 27 | 2 | -8
COc1ccc(O)c(/C=N/NC(=S)Nc2cccnc2)c1 | -11 | 5 | 16 | 76* | -51
COc1ccc(NS(=O)(=O)c2cc(NC(=O)c3ccc(=O)[nH]c3)ccc2N2CCOCC2)cc1 | -11 | 1 | 7 | -5 | 0
O=C(Cn1cncn1)c1ccccc1 | 2 | 1 | 17 | -6 | 8
Cc1ccc2c(c1)S/C(=C/c1ccc[n+](CCO)c1)N2C | 17 | 44 | 36 | 99* | -8
C/C(=N\Nc1nc(C)cc(-c2ccccc2)n1)c1cccc(N)c1 | -29 | -14 | -2 | 89* | -6
Cc1ccnc(SCC(=O)Nc2sc3c(c2C#N)CCCC3)n1 | 27 | 0 | -1 | 106* | -23
CCOC(=O)c1sc2nc(C)nc(NCCc3ccccn3)c2c1C | 8 | 5 | -4 | 6 | -3
Cc1ccc(N=C2SC(C(=O)Nc3ccc(OC(F)(F)F)cc3)C(N)=C2C(=O)Nc2c(C)cc(C)cc2C)cc1 (configuration not stated) | . | -2 | . | 99* | .
SMILES | Jurkat NFkB inh | Gli-Sufu block | Mdm2-MdmX inh | Beta cell apopt | 697 NFkB inh
O=C(NCCN1CCOCC1)c1ccc(NC(=O)C2COc3ccccc3O2)cc1 (configuration not stated) | -11 | 19 | -2 | -2 | -3
O=C(Nc1cccnc1)c1cccnc1 | -3 | 7 | -9 | 105* | -16
O=C(NC(c1ccc(Cl)cc1)c1c(O)ccc2ccccc12)c1ccccc1 (configuration not stated) | . | -3 | . | 98* | .
Oc1c(CN2CCN(c3ccccc3)CC2)cc(Br)c2cccnc12 | . | 52 | . | 98* | .
O=C(C=P(c1ccccc1)(c1ccccc1)c1ccccc1)c1ccccc1-c1ccccc1C(=O)C=P(c1ccccc1)(c1ccccc1)c1ccccc1 | . | 86* | . | . | .
CCN(CC)c1ccc(/C=N/NC(=O)c2ccoc2C)c(O)c1 | -43 | -19 | 39 | 101* | -249
COc1cccc(COC(=O)c2c(C)nn(-c3ccccc3)c2Cl)c1OC | -13 | -1 | 11 | -3 | 12
Cc1cccc(Oc2cc(NC(=O)c3ccccc3)cc([N+](=O)[O-])c2)c1 | 26 | 23 | 16 | 100* | -43
Cc1ccccc1N1CCN(Cc2c[nH]c3ccccc23)CC1 | 1 | -6 | 9 | 111* | -19
O=C1/C(=C/c2cccnc2)CCC/C1=C\c1cccnc1 | . | 3 | . | 100* | .
C(C#CCCCCCCCCC[n+]1ccccc1)#CCCCCCCCCC[n+]1ccccc1 | . | 87* | . | 104* | .
Cc1cnc(C(=O)OC(C)C(=O)Nc2ccc3c(c2)OCCO3)cn1 (configuration not stated) | -7 | -4 | 26 | . | 4
O=C(COc1ccc([N+](=O)[O-])cc1)Nc1ccc(C(=O)NCc2cccnc2)cc1 | -3 | 14 | 5 | 101* | 23
CN(C)S(=O)(=O)c1cccc(N=C2NN=C(c3ccccc3)CS2)c1 | . | 4 | . | 91* | .
CC(C(=O)Nc1ccccc1-c1ccccc1)N(C)Cc1nc2ccccc2c(=O)[nH]1 (configuration not stated) | 29 | 4 | 26 | . | 3
Cc1ccc(O)c(CNc2cccc3cccnc23)c1 | -5 | 14 | 11 | 102* | -11
CC(=O)N1CCN(C(=O)c2cccc(S(=O)(=O)N3c4ccccc4CC3C)c2)CC1 (configuration not stated) | -3 | 3 | 9 | -6 | -3
Cc1c(C2(O)CCCCC2)[nH]c2cc(C(F)(F)F)ccc12 | 2 | -2 | -2 | 15 | -4
O=C(N/N=C/c1cc(Cl)ccc1O)c1cccnc1 | 22 | -1 | 31 | 86* | -25
O=C(/C=C/c1ccc(F)cc1)NC(=S)NNC(=O)c1cnccn1 | -14 | 5 | 50 | 70* | -61
O=C(OCc1c(F)cccc1Cl)c1cccnc1Cl | -6 | -6 | 10 | . | 8
